Assay results as given in PubChem BioAssay.
A number with no mark means an inactive call. For some assays here: Measured potencies and affinities stand elsewhere. The source made the active and inactive calls. Unless noted, how the calls were made is not given here.

What was measured:
[1] = antimalarial activity against Dd2 strain (AID 2302;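 active means growth inhibition above 50% at the single 2 µM test dose, taken to imply half-maximal potency below 2 µM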;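 further: 0% = DMSO untreated growth and 100% = chloroquine plus artemisinin killed control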); conditions: P. falciparum Dd2 in RBCs, LDH growth readout, 72 h; at 2 µM; hits give high values
[2] = HepG2 cytotoxicity, primary screen, cytotoxicity control for P. falciparum antimalarial project, cell-based, ATP luminescence (AID 2303;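 active means inhibition above 50%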;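 further: 0% = DMSO wells and 100% = digitonin-killed cells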); conditions: HepG2 viability, 24-48 h, at 10 µM, hits give high values
[3] = target: L-lactate dehydrogenase (Plasmodium falciparum (isolate CDC / Honduras)) (UniProt Q27743); assay: PfLDH activity inhibition – cell lysate, 3D7 strain, counter-screen for P. falciparum growth inhibition project (AID 2304);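 further: 0% = vehicle and 100% = reference inhibitor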; conditions: P. falciparum 3D7 crude extract, LDH APAD/NBT absorbance; at 2 µM; hits give high values
[4] = inhibition of 3D7 malaria parasite growth – strain 3D7 (AID 2306);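 further: 0% = DMSO wells and 100% = chloroquine plus artemisinin control wells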; conditions: P. falciparum 3D7 erythrocytic growth, LDH absorbance, 72 h; at 2 µM; hits give high values
[5] = target: Calcium-dependent protein kinase 1 (Plasmodium falciparum (isolate 3D7)) (UniProt P62344); assay: PfCDPK1 kinase inhibitors, biochemical, TCAMS library (AID 1159585; cut-off not given, nearly all actives have IC50 up to about 0.98 µM;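 further: inhibitors leave more ATP so luminescence rises with inhibition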); conditions: recombinant PfCDPK1, Kinase-Glo ATP depletion luminescence
[6] = target: Plasmodium falciparum protein kinase 6 (PK6, PF3D7_1337100) (UniProt Q8IDW1); assay: PfPK6 kinase inhibitors, biochemical, TCAMS library (AID 1159586); conditions: recombinant PfPK6, Kinase-Glo ATP depletion luminescence
[7] = target: Protein kinase 7 (PK7), Plasmodium falciparum 3D7 (PF3D7_0213400) (UniProt Q7YTF7); assay: inhibition of Plasmodium PK7 catalytic activity – biochemical, TCAMS antimalarial set, Kinase-Glo luminescence (AID 1159587); conditions: recombinant PfPK7, Kinase-Glo ATP depletion luminescence
[8] = target: Calcium-dependent protein kinase 4 (Plasmodium falciparum (isolate 3D7)) (UniProt Q8IBS5); assay: PfCDPK4 kinase inhibitors, biochemical, TCAMS library (AID 1159588; cut-off not given, nearly all actives have IC50 up to about 0.91 µM); conditions: recombinant PfCDPK4, Kinase-Glo ATP depletion luminescence
Calcium-dependent protein kinase 4 (Plasmodium falciparum (isolate 3D7)), sequence (Q8IBS5 whole entry, looked up): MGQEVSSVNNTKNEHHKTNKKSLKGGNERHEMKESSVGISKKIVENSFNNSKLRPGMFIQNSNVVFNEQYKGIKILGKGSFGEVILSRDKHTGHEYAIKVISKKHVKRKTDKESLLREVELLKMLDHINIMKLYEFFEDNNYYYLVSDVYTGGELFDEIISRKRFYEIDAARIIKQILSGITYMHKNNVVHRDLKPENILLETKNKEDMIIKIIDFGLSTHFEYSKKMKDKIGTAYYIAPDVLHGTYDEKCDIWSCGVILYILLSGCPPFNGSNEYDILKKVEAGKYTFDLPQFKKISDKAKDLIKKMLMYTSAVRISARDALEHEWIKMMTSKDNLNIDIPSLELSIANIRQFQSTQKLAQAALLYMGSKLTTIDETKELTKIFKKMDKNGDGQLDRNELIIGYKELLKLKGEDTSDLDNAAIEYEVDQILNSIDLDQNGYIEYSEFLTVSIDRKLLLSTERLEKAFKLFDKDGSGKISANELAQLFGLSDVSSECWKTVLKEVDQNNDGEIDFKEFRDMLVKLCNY

Protein kinase 7 (PK7), Plasmodium falciparum 3D7 (PF3D7_0213400), sequence (Q7YTF7 1-343): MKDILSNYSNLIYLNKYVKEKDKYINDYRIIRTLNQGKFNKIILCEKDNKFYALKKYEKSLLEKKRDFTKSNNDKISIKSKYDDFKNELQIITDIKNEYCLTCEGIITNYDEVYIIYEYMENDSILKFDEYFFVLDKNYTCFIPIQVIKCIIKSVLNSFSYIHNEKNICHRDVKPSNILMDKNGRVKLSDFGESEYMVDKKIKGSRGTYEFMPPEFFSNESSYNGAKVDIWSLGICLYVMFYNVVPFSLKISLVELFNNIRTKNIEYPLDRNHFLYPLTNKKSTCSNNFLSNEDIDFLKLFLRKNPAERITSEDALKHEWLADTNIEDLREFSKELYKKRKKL
Calcium-dependent protein kinase 1 (Plasmodium falciparum (isolate 3D7)), sequence (P62344 whole entry, looked up): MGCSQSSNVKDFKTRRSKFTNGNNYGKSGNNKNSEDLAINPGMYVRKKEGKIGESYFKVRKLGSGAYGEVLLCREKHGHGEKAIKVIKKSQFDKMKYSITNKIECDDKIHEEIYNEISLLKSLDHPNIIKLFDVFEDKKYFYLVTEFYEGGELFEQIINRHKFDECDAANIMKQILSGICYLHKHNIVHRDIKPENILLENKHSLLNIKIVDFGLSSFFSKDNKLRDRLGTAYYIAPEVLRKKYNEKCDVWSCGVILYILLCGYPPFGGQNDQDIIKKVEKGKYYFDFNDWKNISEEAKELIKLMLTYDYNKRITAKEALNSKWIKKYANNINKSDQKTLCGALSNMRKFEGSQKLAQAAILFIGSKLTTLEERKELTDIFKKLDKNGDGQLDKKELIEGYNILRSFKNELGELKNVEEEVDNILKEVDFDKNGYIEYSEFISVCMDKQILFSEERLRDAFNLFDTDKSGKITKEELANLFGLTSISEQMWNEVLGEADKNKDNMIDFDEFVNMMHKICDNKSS
Plasmodium falciparum protein kinase 6 (PK6, PF3D7_1337100), sequence (Q8IDW1 1-305): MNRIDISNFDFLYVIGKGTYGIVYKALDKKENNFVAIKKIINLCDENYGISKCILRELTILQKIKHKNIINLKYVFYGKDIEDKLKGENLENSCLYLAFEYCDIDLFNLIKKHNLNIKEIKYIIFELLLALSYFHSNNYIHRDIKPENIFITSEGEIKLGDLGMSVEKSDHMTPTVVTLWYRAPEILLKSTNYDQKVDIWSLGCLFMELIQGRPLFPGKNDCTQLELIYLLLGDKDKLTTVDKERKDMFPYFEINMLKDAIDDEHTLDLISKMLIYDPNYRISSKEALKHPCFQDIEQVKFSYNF
L-lactate dehydrogenase (Plasmodium falciparum (isolate CDC / Honduras)), sequence (Q27743 whole entry, looked up): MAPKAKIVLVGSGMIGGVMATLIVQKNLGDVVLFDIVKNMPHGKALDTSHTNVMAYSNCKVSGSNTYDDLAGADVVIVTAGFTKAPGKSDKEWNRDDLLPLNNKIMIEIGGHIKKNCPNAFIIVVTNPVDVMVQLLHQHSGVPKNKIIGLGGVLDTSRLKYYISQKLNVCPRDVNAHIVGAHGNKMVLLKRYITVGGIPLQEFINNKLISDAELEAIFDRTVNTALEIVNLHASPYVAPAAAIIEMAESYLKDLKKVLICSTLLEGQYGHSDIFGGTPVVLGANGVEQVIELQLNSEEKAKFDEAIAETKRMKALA

Compound | growth inhibition [1] | inhibition [2] | inhibition [3] | growth inhibition [4] | outcome [5] | outcome [6] | outcome [7] | outcome [8]
O=C(CN1CCN(C(=O)c2ccco2)CC1)Nc1ccccc1Br | 96% (active) | 15% | -4% | 97% (active) | inactive | inactive | inactive | inactive
CC(C)Cc1ccc(N2CCN(CCCCNC(=O)c3ccc(NC(=O)c4ccc(Cl)c(Cl)c4)cc3)CC2)cc1 | 25% | 21% | 0% | 94% (active) | inactive | inactive | inactive | inactive
CCn1ncc2c(NC3CCOCC3)c(CNC(=O)c3ccnn3C)c(C)nc21 | 98% (active) | -11% | -2% | 98% (active) | inactive | inactive | inactive | inactive
CCSc1nnc(C2CCCN(CC(=O)Nc3cc(C(F)(F)F)ccc3Cl)C2)n1CC (stereo not given) | 96% (active) | 0% | 5% | 99% (active) | inactive | inactive | inactive | inactive
CC1(CCc2ccccc2)N=C(Nc2ccc(Cl)cc2)N=C(N)C1c1ccc(Cl)c(Cl)c1 (stereo not given) | 98% (active) | 81% (active) | -6% | 102% (active) | inactive | inactive | inactive | inactive
CCCCCn1c(Sc2ccc(C#N)c([N+](=O)[O-])c2)nnc1-c1ccc(OC)cc1 | 44% | 8% | 4% | 88% (active) | inactive | inactive | inactive | inactive
O=c1cc(NCCCNCc2ccc(Cl)c(Cl)c2)[nH]c2cc(F)cc(F)c12 | 94% (active) | 11% | 0% | 102% (active) | inactive | inactive | inactive | inactive
Oc1c(Cl)cc(-c2ccccc2)cc1CNC1CCCCC1 | 95% (active) | 5% | -5% | 97% (active) | inactive | inactive | inactive | inactive
COc1ccc(CNCc2cccc(-c3ccc(-c4nc5c(C)cccc5[nH]4)s3)c2)cc1 | 65% (active) | 24% | 7% | 103% (active) | inactive | inactive | inactive | inactive
O=C(N[C@@H](Cc1ccccc1)C(=O)NCCN1CCCC1)c1ccc(O)c(-c2ccc(Cl)c(Cl)c2)c1 | 46% | 8% | -2% | 95% (active) | inactive | inactive | inactive | inactive
Oc1ccc(CCNc2nc(NCCCOc3cccc(-c4ccccc4)c3)nc(N3CCNCC3)n2)cc1 | 14% | 40% | -2% | 89% (active) | inactive | inactive | inactive | inactive
O=C(Cc1cccc2ccccc12)NC1CCN(c2ccnc3cc(Cl)ccc23)C1 (stereo not given) | 97% (active) | 13% | -2% | 82% (active) | inactive | inactive | inactive | inactive
Fc1ccc2nc(-c3ccc(-c4ccc(CN5CCN(c6cnccn6)CC5)cc4)s3)[nH]c2c1 | 98% (active) | 45% | 5% | 99% (active) | inactive | inactive | inactive | inactive
COc1ccc(CCn2c(C3CCCCC3)nc3oc4ccccc4c(=O)c3c2=O)cc1 | 66% (active) | 12% | -2% | 91% (active) | inactive | inactive | inactive | inactive
CCNc1cc(C(=O)N[C@@H](Cc2ccccc2)[C@H](O)CN[C@@H]2CCc3ccccc32)cc(N2CCCCS2(=O)=O)c1 | 97% (active) | -7% | 4% | 98% (active) | inactive | inactive | inactive | inactive
COc1c(C2CCN(CCCCNC(=O)c3ccc(-c4ccc(C#N)cc4)c(O)c3)CC2)ccc2c1CCCC2 | 78% (active) | 35% | -2% | 100% (active) | inactive | inactive | inactive | inactive
COc1cc(F)c2ncc(F)c(CCN3C[C@H](CNCc4ccc5c(n4)NC(=O)CS5)[C@H](O)C3)c2c1 | 47% | 10% | 2% | 91% (active) | inactive | inactive | inactive | inactive
N#Cc1ccc(C2CCN(CC[C@H](N)Cc3ccc(Cl)s3)CC2)cc1 | 30% | 31% | 6% | 92% (active) | inactive | inactive | inactive | inactive
CCN(CCCN1CCCCC1)c1cc(C)nc(Nc2ccc(Oc3ccccc3)cc2)n1 | 99% (active) | 50% (active) | -3% | 101% (active) | inactive | inactive | inactive | inactive
COc1ccc2c(NN=Cc3ccc(Cl)cc3)ccnc2c1 | 100% (active) | 8% | 5% | 101% (active) | inactive | inactive | inactive | inactive

Compound | growth inhibition [1] | inhibition [2] | inhibition [3] | growth inhibition [4] | outcome [5] | outcome [6] | outcome [7] | outcome [8]
Cc1cc(N[C@@H](Cc2ccccc2)C(=O)NC2CCCC2)nc(NCCOc2ccccc2)n1 | 48% | 40% | 0% | 98% (active) | inactive | inactive | inactive | inactive
COc1ccc(C=NNc2ccnc3ccccc23)c2ccccc12 | 98% (active) | 27% | 0% | 102% (active) | inactive | inactive | inactive | inactive
Cc1[nH]c(C)c(-c2ccc(OCCCCSc3ccncc3)cc2)c(=O)c1Br | 97% (active) | -3% | -2% | 97% (active) | inactive | inactive | inactive | inactive
CS(=O)(=O)NCCCNCc1cccc(-c2cccc(-c3nc4ccc(C(F)(F)F)cc4[nH]3)c2)c1 | 100% (active) | 17% | 5% | 99% (active) | inactive | inactive | inactive | inactive
Cc1ccccc1C1CCN(C2CCC(NC(=O)/C=C/c3cc(C(F)(F)F)ccc3F)CC2)CC1 (stereo not given) | 45% | 56% (active) | -2% | 100% (active) | inactive | inactive | inactive | inactive
CN1CCCN(c2ccnc3cc4c(cc23)N(C(=O)c2ccccc2Cl)CC4)CC1 | 30% | 4% | 3% | 88% (active) | inactive | inactive | inactive | inactive
CCOC(=O)c1ccc(NC(=O)Nc2ccc(-c3ccc(-c4nc5ccccc5[nH]4)cc3)cc2)cc1 | 100% (active) | 49% | 0% | 101% (active) | inactive | inactive | inactive | inactive
COc1cc2nc(-c3ccccc3)nc(N3CCN(C(=O)c4ccco4)CC3)c2cc1OC | 87% (active) | -7% | 7% | 89% (active) | inactive | inactive | inactive | inactive
Cc1cc(NN=Cc2ccccc2)c2cc(F)ccc2n1 | 94% (active) | 11% | -1% | 101% (active) | inactive | inactive | inactive | inactive
Cc1cc(CN2CCCC(OC(c3ccc(F)cc3)c3ccc(F)cc3)C2)ccc1O (stereo not given) | 82% (active) | 28% | 3% | 89% (active) | inactive | inactive | inactive | inactive
NC(=O)c1cccc(Nc2nccc(Nc3ccc(Oc4c(Cl)cccc4Cl)c(Cl)c3)n2)c1 | 17% | 2% | 5% | 93% (active) | inactive | inactive | inactive | inactive
CCN(CCNC(=O)Cn1c(C)cc2cc([N+](=O)[O-])ccc21)c1cccc(C)c1 | 95% (active) | -3% | 6% | 97% (active) | inactive | inactive | inactive | inactive
Cc1cc(N2Cc3ccccc3C2)nc(Nc2cccc(C#N)c2)n1 | 97% (active) | 6% | -2% | 100% (active) | inactive | inactive | inactive | inactive
OCCc1ccc(Nc2nccc(-c3nnc4ccccn34)n2)cc1 | 46% | 63% (active) | 6% | 93% (active) | inactive | inactive | inactive | inactive
CC1(C)CCC(C)(C)c2c1ccc(C1CCN(CCCCNC(=O)c3ccc(-c4ccc(C#N)cc4)cc3)CC1)c2O | 85% (active) | 81% (active) | 7% | 100% (active) | inactive | inactive | inactive | inactive
NC(N)=NN=CC(=O)Nc1ccc(Cl)c(Cl)c1 | 0% | -14% | 0% | 97% (active) | inactive | inactive | inactive | inactive
N#Cc1cncc(-c2nc3c(N4CCC(N5CCCC5)CC4)cccc3n2CCNCc2ccccc2)c1 | 58% (active) | 3% | -2% | 100% (active) | inactive | inactive | inactive | inactive
CCOc1ccc2c(NN=Cc3ccccn3)cc(C)nc2c1 | 1% | 19% | -3% | 98% (active) | inactive | inactive | inactive | inactive
COc1cccc(C(=O)Nc2nonc2-c2ccc(OC)c(OC)c2)c1 | 50% (active) | 7% | -8% | 97% (active) | inactive | inactive | inactive | inactive
Cc1[nH]c2c(NCc3ccc(F)cc3)nccc2c1C | -3% | 63% (active) | -3% | 83% (active) | inactive | inactive | inactive | inactive
